Assay results published in PubChem BioAssay (NCI).
This is part of a sample that, as a whole, favours compounds with a hit. Of some 79,000 tested, about 15% had one in any assay. Active and inactive are the calls of the source. Rule as the data show it: active = growth inhibition above about 70%; inactive = the rest.

Assays:
[1] = NCI Yeast Anticancer Drug Screen. Data for the rad52 strain (AID 147);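 also: 0% = growth of vehicle-treated control cultures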; conditions: S. cerevisiae rad52 mutant growth inhibition, active compounds read high
In short: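 Screen used a yeast mutant impaired in DNA repair. After compound exposure, growth was measured. Values reflect inhibition compared with vehicle-treated cells.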

[2] = NCI Yeast Anticancer Drug Screen. Data for the rad50EPP+ strain (AID 151);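 also: 0% = growth of vehicle-treated control cultures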; conditions: S. cerevisiae rad50 mutant strain, active compounds read high
In short: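 Exposing the rad50EPP+ strain to each compound, growth was compared with vehicle-only cultures to give inhibition.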

[3] = NCI Yeast Anticancer Drug Screen. Data for the mgt1 strain (AID 153); conditions: S. cerevisiae mgt1 mutant growth inhibition, active compounds read high
In short: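 Genetically defined yeast (mgt1) treated with compound; inhibition of growth expressed against vehicle-treated controls.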

[4] = NCI Yeast Anticancer Drug Screen. Data for the rad50 strain (AID 155);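 also: 0% = growth of vehicle-only cultures of the same strain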; conditions: S. cerevisiae rad50 strain growth inhibition, active compounds read high
In short: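 Relative growth inhibition (compound vs vehicle) was measured in yeast with a defined repair-gene alteration.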

[5] = NCI Yeast Anticancer Drug Screen. Data for the mec2-1 strain (AID 157); conditions: S. cerevisiae mec2-1 strain, active compounds read high
In short: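 Readout is yeast growth inhibition, normalised to vehicle-treated controls, in the mec2-1 strain exposed to compound.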

[6] = NCI Yeast Anticancer Drug Screen. Data for the rad14 strain (AID 159);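 also: 0% = growth of vehicle-treated control cultures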; conditions: S. cerevisiae rad14 strain growth inhibition, active compounds read high
In short: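 Screen for anticancer potential: a yeast strain altered in DNA damage repair is grown with compound, and reduced growth is quantified against vehicle controls.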

[7] = NCI Yeast Anticancer Drug Screen. Data for the sgs1 mgt1 strain (AID 161);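 also: 0% = growth of cultures given vehicle only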; conditions: S. cerevisiae sgs1 mgt1 strain, active compounds read high
In short: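 This yeast growth screen uses a strain with defined DNA-repair lesions; compound-treated growth is compared with vehicle-treated growth.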

[8] = NCI Yeast Anticancer Drug Screen. Data for the CLN2oe strain (AID 163);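 also: 0% = growth of vehicle-only control cultures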; conditions: S. cerevisiae CLN2oe strain, active compounds read high
In short: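 Values reflect how much compound exposure reduced yeast growth, referenced to vehicle-exposed cells. Assay organism is a strain with a defined genetic change affecting cell-cycle control.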

[9] = NCI Yeast Anticancer Drug Screen. Data for the cln2 rad14 strain (AID 165);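 also: 0% = growth equal to vehicle treated cultures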; conditions: S. cerevisiae cln2 rad14 strain, active compounds read high
In short: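 Relative to vehicle controls, growth inhibition of compound-treated cln2 rad14 yeast was recorded.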

[10] = NCI Yeast Anticancer Drug Screen. Data for the bub3 strain (AID 167); conditions: S. cerevisiae bub3 mutant strain, active compounds read high
In short: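 Screening used yeast with an engineered genetic alteration affecting cell cycle control. Compound-exposed cultures were compared with vehicle cultures, and reduced growth was taken as inhibition.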

[11] = NCI Yeast Anticancer Drug Screen. Data for the wt2 strain (AID 169);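 also: 0% = growth of vehicle-treated yeast cultures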; conditions: S. cerevisiae wt2 strain growth inhibition, active compounds read high
In short: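 Values express reduction in yeast growth under compound treatment, referenced to vehicle-treated cells.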

[12] = NCI Yeast Anticancer Drug Screen. Data for the mlh1 strain (AID 171);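 also: 0% = growth of vehicle-treated control cultures of the same strain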; conditions: S. cerevisiae mlh1 strain growth inhibition, active compounds read high
In short: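 Steps: expose the defined-mutant yeast strain to compound; expose a parallel culture to vehicle; measure growth; express compound effect as inhibition relative to the vehicle culture.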

[13] = NCI Yeast Anticancer Drug Screen. Data for the sgs1 strain (AID 173);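 also: 0% = growth of vehicle-only control cultures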; conditions: S. cerevisiae sgs1 mutant, active compounds read high
In short: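 Treat defined-mutant yeast with compound; measure growth; calculate inhibition relative to vehicle-treated cells.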

[14] = NCI Yeast Anticancer Drug Screen. Data for the mlh1 rad18 strain (AID 175); conditions: S. cerevisiae mlh1 rad18 strain growth inhibition, active compounds read high
In short: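 Test agents were incubated with a yeast strain of defined genotype (DNA damage repair defect). Inhibition of growth was derived by comparison with vehicle-exposed cultures.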

[15] = NCI Yeast Anticancer Drug Screen. Data for the rad18 strain (AID 177); conditions: S. cerevisiae rad18 mutant growth inhibition, active compounds read high
In short: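 A genetically defined yeast mutant impaired in DNA damage repair was treated with test compounds, then its growth was measured against cultures receiving vehicle alone.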

[16] = NCI Yeast Anticancer Drug Screen. Data for the wt1 strain (AID 149);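 also: 0% = growth of vehicle-treated wt1 cultures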; conditions: S. cerevisiae wt1 strain (SPY 50644) growth inhibition, active compounds read high
In short: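 Using yeast strain wt1, compound-induced growth inhibition was determined against vehicle-treated cultures.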

[17] = at 5.0 µM (retest, dose inferred, filed as 0.5)
[18] = at 50.0 µM (retest, dose inferred, filed as 5.0)

Measured: growth inhibition

CCc1ccc(NS(=O)(=O)c2ccccc2)c([N+](=O)[O-])c1
inactive: [1]; at 1.2 µM 2% | [1]; at 3.7 µM 2% | [1]; at 11.0 µM 11% | [1]; at 33.0 µM 30% | [2]; at 1.2 µM 10% | [2]; at 3.7 µM 18% | [2]; at 11.0 µM 36% | [2]; at 33.0 µM 53% | [3]; at 1.2 µM 0% | [3]; at 3.7 µM 0% | [3]; at 11.0 µM 3% | [3]; at 33.0 µM 22% | [4]; at 1.2 µM 3% | [4]; at 3.7 µM 5% | [4]; [17] 2% | [4]; at 11.0 µM 5% | [4]; at 33.0 µM 22% | [4]; [18] 39% | [4]; at 50.0 µM 37.2% | [5]; at 1.2 µM 1% | [5]; at 3.7 µM 8% | [5]; [17] 6% | [5]; at 11.0 µM 14% | [5]; at 33.0 µM 27% | [5]; [18] 39% | [5]; at 50.0 µM 55% | [6]; at 1.2 µM 2% | [6]; at 3.7 µM 5% | [6]; at 11.0 µM 6% | [6]; at 33.0 µM 11% | [7]; [17] 8% | [7]; [18] 54% | [8]; at 1.2 µM -2% | [8]; at 3.7 µM -2% | [8]; at 11.0 µM 3% | [8]; at 33.0 µM 17% | [9]; [17] 0% | [9]; [18] 20% | [9]; at 50.0 µM 47.5% | [10]; at 1.2 µM -3% | [10]; at 3.7 µM 4% | [10]; [17] -3% | [10]; at 11.0 µM 7% | [10]; at 33.0 µM 28% | [10]; [18] 36% | [10]; at 50.0 µM 53.6% | [10]; at 100.0 µM 67% | [11]; at 1.2 µM -1% | [11]; at 3.7 µM 3% | [11]; at 11.0 µM 3% | [11]; at 33.0 µM 27% | [12]; at 1.2 µM 0% | [12]; at 3.7 µM 3% | [12]; at 11.0 µM 7% | [12]; at 33.0 µM 31% | [13]; at 1.2 µM 2% | [13]; at 3.7 µM 5% | [13]; at 11.0 µM 15% | [13]; at 33.0 µM 44% | [14]; [17] 1% | [14]; [18] 61% | [15]; at 1.2 µM 2% | [15]; at 3.7 µM 6% | [15]; at 11.0 µM 15% | [15]; at 33.0 µM 43%
active: [1]; at 100.0 µM 76% | [2]; at 100.0 µM 75% | [3]; at 100.0 µM 74% | [4]; at 100.0 µM 72% | [5]; at 100.0 µM 81% | [6]; at 100.0 µM 82% | [7]; at 50.0 µM 70.7% | [8]; at 100.0 µM 73% | [11]; at 100.0 µM 78% | [12]; at 100.0 µM 71% | [13]; at 100.0 µM 90% | [14]; at 50.0 µM 78% | [15]; at 100.0 µM 87%

O=C(O)CNc1ccc(Cl)c(Cl)c1
inactive: [1]; at 1.2 µM -2% | [1]; at 3.7 µM 0% | [1]; at 11.0 µM 14% | [16]; at 1.2 µM -3% | [16]; at 3.7 µM -6% | [16]; at 11.0 µM -6% | [16]; at 33.0 µM 25% | [3]; at 1.2 µM -2% | [3]; at 3.7 µM -4% | [3]; at 11.0 µM -6% | [3]; at 33.0 µM 32% | [4]; at 1.2 µM -2% | [4]; at 3.7 µM 6% | [4]; [17] -7% | [4]; at 11.0 µM 13% | [4]; [18] 18% | [5]; at 1.2 µM -10% | [5]; at 3.7 µM -1% | [5]; [17] -7% | [5]; at 11.0 µM -8% | [5]; at 33.0 µM 38% | [5]; [18] 30% | [5]; at 50.0 µM 57.2% | [6]; at 1.2 µM -6% | [6]; at 3.7 µM -7% | [6]; at 11.0 µM -7% | [6]; at 33.0 µM 48% | [8]; at 1.2 µM -4% | [8]; at 3.7 µM -1% | [8]; at 11.0 µM 0% | [8]; at 33.0 µM 58% | [9]; [17] 10% | [9]; [18] 1% | [10]; at 1.2 µM -9% | [10]; at 3.7 µM -12% | [10]; [17] -8% | [10]; at 11.0 µM 5% | [10]; at 33.0 µM 67% | [10]; [18] 17% | [11]; at 1.2 µM -5% | [11]; at 3.7 µM -5% | [11]; at 11.0 µM -6% | [12]; at 1.2 µM -2% | [12]; at 3.7 µM 1% | [12]; at 11.0 µM 2% | [13]; at 1.2 µM -3% | [13]; at 3.7 µM -5% | [13]; at 11.0 µM 4% | [14]; [17] -16%
active: [1]; at 33.0 µM 77% | [1]; at 100.0 µM 98% | [16]; at 100.0 µM 98% | [3]; at 100.0 µM 99% | [4]; at 33.0 µM 75% | [4]; at 50.0 µM 78.2% | [4]; at 100.0 µM 98% | [5]; at 100.0 µM 99% | [6]; at 100.0 µM 98% | [8]; at 100.0 µM 98% | [9]; at 50.0 µM 84.2% | [10]; at 50.0 µM 87.3% | [10]; at 100.0 µM 98% | [11]; at 33.0 µM 78% | [11]; at 100.0 µM 99% | [12]; at 33.0 µM 71% | [12]; at 100.0 µM 99% | [13]; at 33.0 µM 74% | [13]; at 100.0 µM 98% | [14]; [18] 76% | [14]; at 50.0 µM 89.2%
